According to PubChem BioAssay AID492967 (ICCB-Longwood Screening Facility, Harvard Medical School, 2010):
The campaign covered roughly 140,000 compounds. About 320 (0.23%) were called active. Rule as the data show it: active = z-score mostly below about -2.9 (no sharp cut-off); inactive = mostly above about -1.9. Shown is part of a subset that was picked to be rich in actives.

The molecules below were run on CapD gamma-glutamyltranspeptidase (Bacillus anthracis Ames Ancestor) (assay: Bacillus anthracis CapD inhibitors, primary screen, biochemical, fluorescence intensity (AID 492967)). Settings: purified CapD enzyme, fluorescence intensity read-out; active compounds read low.
With `CC1(C)CC2(CCCN(CC#N)C2)CCS1` (centres undefined) the z-score was 0.425 (inactive).
With `COc1ccc(CCNC(=O)c2cn(C)c(=O)c3cc(OC)c(OC)cc23)cc1OC` the z-score was 1.5 (inactive).
`COc1ccc(N2CCN(c3ncnc4sc(C(=O)NCc5ccccc5OC)c(C)c34)CC2)cc1` was tested, and the z-score was -0.385 (inactive).
With `CC(=O)c1cc(Cl)cc(Cl)c1OC(=O)c1c(-c2c(Cl)cccc2Cl)noc1C` the z-score was -0.58 (inactive).
For `Cc1cccc(NC(=O)N(C)C)c1`, the z-score was 0.275 (inactive).
In the case of `CCOC(=O)C1=NN(C(=O)CCc2ccccc2)C(O)(c2ccc(Cl)cc2)C1` (centres undefined), the z-score is reported as -1.38 (inactive).
With `CC1CCc2c(sc(NC(=O)c3sc4ccccc4c3Cl)c2C(=O)OC(C)C)C1` (centres undefined) the z-score was -0.045 (inactive).
For `C=CCN(C(=O)c1ccc(N2CC3CC(C2)c2cccc(=O)n2C3)c(NC(=O)c2ccc(OC)cc2)c1)c1ccccc1` (centres undefined), the z-score was -0.49 (inactive).
In the case of `CSc1ccc(-c2ncnn2-c2ccc(Cl)cc2)cc1`, the z-score is reported as -0.715 (inactive).
`CC1=NN(c2ccccc2)C(=O)CC1` was tested, and the z-score was 0.205 (inactive).
With `CN(C)C=NC(=O)c1ccc(Oc2ncc(C(F)(F)F)cc2Cl)cc1` the z-score was -0.275 (inactive).
For `COc1cc(NC(=O)c2cc(N(C)C)nc(N(C)C)n2)cc(OC)c1`, the z-score was 4.64 (inactive).
For `CC(C)Oc1ccccc1C(N)=O`, the z-score was -0.285 (inactive).
For `CCNC(=O)C(=O)Nc1cccc(C(F)(F)F)c1`, the z-score was 0.01 (inactive).
For `O=C(COc1ccccc1)NCCc1nc2ccccc2n1Cc1ccccc1`, the z-score was -8.12 (active).
`Cc1nc2ccccc2n1CC1CC1(Cl)Cl` (centres undefined) was tested, and the z-score was -0.66 (inactive).
In the case of `O=C(c1ccccc1)C(O)c1c[nH]c2ccccc12` (centres undefined), the z-score is reported as 0.51 (inactive).
For `CC(C)C(=O)N=c1scc(-c2ccccc2)n1-c1ccccc1Cl`, the z-score was 0.04 (inactive).
For `Oc1c(Br)cc(Br)cc1C=Nc1ccc(Oc2ccc(Cl)cc2)cc1`, the z-score was -1.07 (inactive).
In the case of `O=[N+]([O-])c1cccc(C2(O)CN(c3ccc(Cl)cc3)C3=[N+]2CCCS3)c1` (centres undefined), the z-score is reported as 0.185 (inactive).
In the case of `COc1ccc(/C=C/C(=O)N2CCN(C(c3ccccc3)c3ccccc3)CC2)cc1OC`, the z-score is reported as 4.64 (inactive).
For `O=c1[nH][nH]c(=O)c2c(N=Cc3c[nH]c4ccccc34)cccc12`, the z-score was 57.4 (inactive).
In the case of `Cc1ccc2c(c1)-c1onc(C(=O)NC3CCCCC3)c1CO2`, the z-score is reported as 3.98 (inactive).
`COc1cc2c(C(=O)NCCC(C)C)cn(C)c(=O)c2cc1OC` was tested, and the z-score was 0.63 (inactive).
With `COc1ccc(CN2C(=O)CC(C(=O)Nc3ccc(F)cc3)SC2=Nc2ccccc2)cc1` (centres undefined) the z-score was -0.02 (inactive).
In the case of `O=[N+]([O-])c1ccc(-c2ccc(-c3[nH]c(-c4cccc([N+](=O)[O-])c4)nc3-c3ccccc3)cc2)cc1`, the z-score is reported as 0.025 (inactive).
`COc1ccc([N+](=O)[O-])cc1/C=C1\C(=O)NC(=O)N(c2ccc(Cl)cc2)C1=O` was tested, and the z-score was -0.64 (inactive).
For `O=C1c2ccccc2C(=O)N1CC1c2ccccc2CCN1S(=O)(=O)c1cccc2nsnc12` (centres undefined), the z-score was -0.52 (inactive).
`O=C(O)CC(CC(=O)Oc1ccccc1N1CCCC1)c1ccccc1` (centres undefined) was tested, and the z-score was -0.435 (inactive).
In the case of `Nc1c(C(=O)O)noc1C(=O)c1ccccc1`, the z-score is reported as 2.44 (inactive).
With `Cc1ccccc1Cn1c(CCNC(=O)C(C)(C)C)nc2ccccc21` the z-score was -0.49 (inactive).
`COC(=O)c1sc(-c2cccs2)cc1NS(=O)(=O)c1ccccc1` was tested, and the z-score was 41.9 (inactive).
For `CC(C)CCOc1ccc(C(=O)C(C)C)cc1`, the z-score was 0.445 (inactive).
In the case of `COc1ccc(C(=O)OC2CC(C)=CCC3(C)CCC(O)(C(C)C)C23)cc1O` (centres undefined), the z-score is reported as -0.385 (inactive).
For `COc1ccc2oc(=O)c(C(=O)O)cc2c1`, the z-score was 31.1 (inactive).
In the case of `COC(=O)c1c(NC(=O)c2c(-c3c(Cl)cccc3Cl)noc2C)sc2c1CCCC2`, the z-score is reported as -0.55 (inactive).
In the case of `CCOC(=O)c1ccc(NC(=O)N2CCC(CN3CCCCCC3)CC2)cc1`, the z-score is reported as -1.43 (inactive).
In the case of `O=C(CSc1nc2ccc(Br)cc2c(=O)n1-c1ccccc1)NCc1ccco1`, the z-score is reported as 0.585 (inactive).
In the case of `Clc1ccc(C2N=C(c3cnccn3)NN2)cc1` (centres undefined), the z-score is reported as -0.935 (inactive).
For `Cc1cccc(-c2noc(-c3ccc(OC(F)(F)F)cc3)n2)c1`, the z-score was -0.145 (inactive).
For `O=C(/C=C/c1cn(-c2ccccc2)nc1-c1ccc(F)cc1)NCc1cccnc1`, the z-score was 2.33 (inactive).
For `O=C(C1CCN(S(=O)(=O)c2ccc3[nH]c4c(c3c2)CCCCC4)CC1)N1CCCC1`, the z-score was -0.165 (inactive).
In the case of `CCc1ccc(NC(=O)Cc2csc(C)n2)cc1`, the z-score is reported as -0.185 (inactive).
For `N#CCC1NCCc2ccccc21` (centres undefined), the z-score was -2.33 (inactive).
`Cc1nc(Nc2ccc(S(N)(=O)=O)cc2)nc(Nc2ccc(S(N)(=O)=O)cc2)c1Br` was tested, and the z-score was -0.56 (inactive).
For `CS(=O)(=O)c1nc2ccccc2[nH]1`, the z-score was 0.005 (inactive).
In the case of `Cc1ccccc1C(=O)N1CCc2c([nH]c3ccccc23)C1`, the z-score is reported as 0.37 (inactive).
With `CCOC(=O)N/N=C1/c2ccccc2C2(O)NC(=O)NC12O` (centres undefined) the z-score was 0.15 (inactive).
With `O=C(CN1CCN(c2ccc([N+](=O)[O-])cn2)CC1)Nc1ccc2c(c1)OCO2` the z-score was -0.23 (inactive).
In the case of `CCOC(=O)C1C(=O)CN(c2ccccc2)C1=O` (centres undefined), the z-score is reported as 2.06 (inactive).
In the case of `Cc1ccc(NC(=O)c2ccccc2N)cc1C`, the z-score is reported as 29 (inactive).
`O=C1NC(=S)N/C1=C/c1cc(I)cc(I)c1O` was tested, and the z-score was -0.725 (inactive).
With `O=C(CN1C(=O)CC(c2ccccc2)Sc2ccccc21)NCc1ccccc1` (centres undefined) the z-score was -0.28 (inactive).
For `CCOc1cc(/C=C2\SC(=S)N(C(C)C(=O)O)C2=O)ccc1O` (centres undefined), the z-score was -2.57 (inactive).
`O=C(c1ccc(Cn2c(=S)[nH]c3ccc(Br)cc3c2=O)cc1)N1CCN(C(=O)c2ccco2)CC1` was tested, and the z-score was 0.025 (inactive).
For `C=CCn1cc(C=C2C(=O)N(C)C(=S)N(C)C2=O)c2ccccc21`, the z-score was 3.29 (inactive).
For `Cc1ccc(N2CCN(c3ccccc3)CC2)nn1`, the z-score was -0.315 (inactive).
For `Cc1cc(=O)oc2c3c(ccc12)OCN(c1ccccc1Cl)C3`, the z-score was 21.1 (inactive).
With `CCC1CCCCN1C(=O)CSc1ccc(C)cc1` (centres undefined) the z-score was -0.23 (inactive).
In the case of `COc1cc(C(=O)Nc2c3c(nn2-c2cccc(C)c2C)CS(=O)(=O)C3)cc(OC)c1OC`, the z-score is reported as 0.345 (inactive).
With `CCOc1ccc(CCNC(=O)c2nnc(-c3cccnc3)o2)cc1OCC` the z-score was 0.25 (inactive).
With `Cc1c(Cl)cccc1N=C1NC(=O)/C(=C/c2ccco2)S1` the z-score was -1 (inactive).
With `COc1ccc2nc(SCC(=O)Nc3cc(NC(=O)CSc4nc5ccc(OC)cc5[nH]4)cc(C(=O)O)c3)[nH]c2c1` the z-score was -1.48 (inactive).
With `COc1cccc(N/C(SCc2c(F)cccc2Cl)=C(/C#N)C(=O)NCc2ccccc2)c1` the z-score was -0.425 (inactive).
With `COCCNC(=O)c1ccc(Cn2c(SCC(=O)NCC3CCCO3)nc3ccc(Br)cc3c2=O)cc1` (centres undefined) the z-score was -0.085 (inactive).
With `C=CCn1c(=S)sc2c(SCC(=O)N3CCc4ccccc43)ncnc21` the z-score was 1.31 (inactive).
In the case of `CCOC(=O)c1cc(C#N)c(C)nc1N1CCN(C(=O)OCCN2CCN(Cc3cc4c(cc3Cl)OCO4)CC2)CC1`, the z-score is reported as -0.455 (inactive).
In the case of `FC(F)(F)C1=CC=NCCN1`, the z-score is reported as -4.38 (active).
In the case of `N#CC(=C1C(=O)c2ccccc2C1=O)c1nc2ccccc2[nH]1`, the z-score is reported as -4.36 (active).
For `Cc1ccc2cc(C)c(C)cc2c1`, the z-score was -0.345 (inactive).
In the case of `Nc1ccc(C(=O)Nc2nc3ccc(NC(=O)c4ccccc4)cc3s2)cc1`, the z-score is reported as 13.6 (inactive).
In the case of `O=C1CSC(c2ccccc2)C(=O)N1c1ccc(Br)cc1` (centres undefined), the z-score is reported as 0.345 (inactive).
With `CC(=O)Nc1ccc2c(c1)OCCOCCOCCO2` the z-score was -0.015 (inactive).
`CC12CCC(C(=O)O)(CC1=O)C2(C)C` (centres undefined) was tested, and the z-score was -0.19 (inactive).
With `COc1ccccc1C1CCN(C(=O)c2ccccc2C(F)(F)F)CC1` the z-score was 0.315 (inactive).
With `Nc1ccc2c(c1)C/C(=C\c1ccco1)C2=O` the z-score was -3.17 (inactive).
With `CCOc1ccc(/C=C2/SC(=S)N(CC(=O)O)C2=O)cc1` the z-score was -0.21 (inactive).
In the case of `CC(=O)Nc1ccccc1C(=O)OCC(=O)Nc1nc2ccccc2s1`, the z-score is reported as -0.695 (inactive).
`Cc1ccc2nc(N3CC(=O)N(CCc4ccccc4)C(=O)C3)c3nncn3c2c1` was tested, and the z-score was -0.125 (inactive).
In the case of `COc1ccc(C(=O)N2CCN(C(=O)OCc3ccc(SC(F)(F)F)cc3)CC2)cc1F`, the z-score is reported as 0.325 (inactive).
With `O=C(O)CCCN1C(=O)/C(=C2\SC(=S)N(CCCC(=O)O)C2=O)SC1=S` the z-score was 1.03 (inactive).
`CCOc1cc(/C=C2\SC(=S)N(c3c(C)n(C)n(-c4ccccc4)c3=O)C2=O)ccc1O` was tested, and the z-score was -1.1 (inactive).
With `Cc1c(NS(=O)(=O)c2ccc3c(c2)C(=O)c2ccccc2C3=O)c(=O)n(-c2ccccc2)n1C` the z-score was -0.465 (inactive).
For `CC1(C)c2ccccc2N2CCC(=O)NC21/C=C/c1cccnc1` (centres undefined), the z-score was 0.115 (inactive).
In the case of `CC(C)(C)c1ccc(OCCCn2c(=O)sc3ccccc32)cc1`, the z-score is reported as 0.35 (inactive).
`N#C/C(=C\C=C\c1ccccc1)c1nc2ccccc2[nH]1` was tested, and the z-score was 2.54 (inactive).
For `O=C(O)CSc1ncn(-c2ccccc2)n1`, the z-score was 0.115 (inactive).
In the case of `Cc1ccc(-c2n[nH]c3c2C(c2ccccc2F)N(c2ccc(F)cc2)C3=O)cc1` (centres undefined), the z-score is reported as -0.525 (inactive).
For `CC(C)C(O)(C(=O)OC[C@@H]1CC[N+]2([O-])CCC[C@@H]12)C(C)O` (some centres undefined), the z-score was 0.78 (inactive).
With `O=C1C2C3c4ccccc4C(c4ccccc43)C2C(=O)N1c1ccccc1Cl` (centres undefined) the z-score was 0.425 (inactive).
For `O=C(O)Cn1cc(/C=C2\C(=O)NN(c3ccccc3)C2=O)c2ccccc21`, the z-score was -6.26 (active).
For `COc1ccc(OC)c(/C=N/NC(=O)c2cn(C)c3ccccc23)c1`, the z-score was 14.4 (inactive).
For `COc1ccc(S(=O)c2ccccc2C(=O)O)cc1` (centres undefined), the z-score was 0.375 (inactive).
In the case of `Nc1[nH]c(=S)sc1C(=O)Nc1nccs1`, the z-score is reported as -5.56 (active).
